# Measured values taken from PubChem BioAssay.
# Records with an inconclusive call do not appear. For part of these data: Measured potencies and affinities stand elsewhere. Active and inactive are the calls of the source. Unless noted, how the calls were made is not given here.
# What was measured:
# [1] = antimalarial activity against Dd2 strain (AID 2302;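 active means growth inhibition above 50% at the single 2 µM test dose, taken to imply half-maximal potency below 2 µM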;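 further: 0% = DMSO untreated growth and 100% = chloroquine plus artemisinin killed control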); settings: P. falciparum Dd2 in RBCs, LDH growth readout, 72 h; at 2 µM; stronger effect = higher value
# [2] = human hepatoma cell viability loss – ATP luminescence, cytotoxicity control for P. falciparum antimalarial project, primary screen (AID 2303;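 active means inhibition above 50%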;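 further: 0% = DMSO wells and 100% = digitonin-killed cells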); settings: HepG2 viability, 24-48 h, at 10 µM, stronger effect = higher value
# [3] = molecular target: L-lactate dehydrogenase (Plasmodium falciparum (isolate CDC / Honduras)) (UniProt Q27743); test: PfLDH activity inhibition – cell lysate, 3D7 strain, counter-screen for P. falciparum growth inhibition project (AID 2304);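 further: 0% = vehicle and 100% = reference inhibitor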; settings: P. falciparum 3D7 crude extract, LDH APAD/NBT absorbance; at 2 µM; stronger effect = higher value
# L-lactate dehydrogenase (Plasmodium falciparum (isolate CDC / Honduras)), sequence (Q27743 whole entry, looked up): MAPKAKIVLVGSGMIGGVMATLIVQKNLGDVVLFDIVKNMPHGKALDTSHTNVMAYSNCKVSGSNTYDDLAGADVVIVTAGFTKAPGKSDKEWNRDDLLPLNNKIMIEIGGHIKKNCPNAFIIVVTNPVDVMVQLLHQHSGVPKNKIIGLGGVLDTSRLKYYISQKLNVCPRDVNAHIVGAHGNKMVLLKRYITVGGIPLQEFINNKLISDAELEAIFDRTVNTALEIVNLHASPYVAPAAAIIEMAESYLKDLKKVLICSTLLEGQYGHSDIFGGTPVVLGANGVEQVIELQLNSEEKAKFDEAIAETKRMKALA
# [4] = inhibition of 3D7 malaria parasite growth – strain 3D7 (AID 2306);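 further: 0% = DMSO wells and 100% = chloroquine plus artemisinin control wells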; settings: P. falciparum 3D7 erythrocytic growth, LDH absorbance, 72 h; at 2 µM; stronger effect = higher value
# [5] = molecular target: Plasmodium falciparum protein kinase 6 (PK6, PF3D7_1337100) (UniProt Q8IDW1); test: PfPK6 kinase inhibitors, biochemical, TCAMS library (AID 1159586); settings: recombinant PfPK6, Kinase-Glo ATP depletion luminescence
# Plasmodium falciparum protein kinase 6 (PK6, PF3D7_1337100), sequence (Q8IDW1 1-305): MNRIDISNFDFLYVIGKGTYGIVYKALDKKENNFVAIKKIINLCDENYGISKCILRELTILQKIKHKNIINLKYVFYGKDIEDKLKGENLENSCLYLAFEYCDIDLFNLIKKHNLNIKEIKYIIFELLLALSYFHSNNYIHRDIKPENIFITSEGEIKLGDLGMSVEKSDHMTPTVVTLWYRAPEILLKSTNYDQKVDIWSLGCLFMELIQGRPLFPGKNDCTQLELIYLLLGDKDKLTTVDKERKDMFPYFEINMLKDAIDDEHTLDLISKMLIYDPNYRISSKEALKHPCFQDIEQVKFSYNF
# [6] = molecular target: Protein kinase 7 (PK7), Plasmodium falciparum 3D7 (PF3D7_0213400) (UniProt Q7YTF7); test: inhibition of Plasmodium PK7 catalytic activity – biochemical, TCAMS antimalarial set, Kinase-Glo luminescence (AID 1159587); settings: recombinant PfPK7, Kinase-Glo ATP depletion luminescence
# Protein kinase 7 (PK7), Plasmodium falciparum 3D7 (PF3D7_0213400), sequence (Q7YTF7 1-343): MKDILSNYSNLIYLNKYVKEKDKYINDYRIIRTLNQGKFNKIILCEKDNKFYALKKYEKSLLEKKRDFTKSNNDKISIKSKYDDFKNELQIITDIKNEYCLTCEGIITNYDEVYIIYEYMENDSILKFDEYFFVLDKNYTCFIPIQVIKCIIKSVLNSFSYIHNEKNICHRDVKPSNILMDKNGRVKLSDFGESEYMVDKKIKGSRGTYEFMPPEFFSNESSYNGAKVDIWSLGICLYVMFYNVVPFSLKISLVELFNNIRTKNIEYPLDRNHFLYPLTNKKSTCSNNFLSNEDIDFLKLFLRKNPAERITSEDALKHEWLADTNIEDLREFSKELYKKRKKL
# [7] = molecular target: Calcium-dependent protein kinase 4 (Plasmodium falciparum (isolate 3D7)) (UniProt Q8IBS5); test: PfCDPK4 kinase inhibitors, biochemical, TCAMS library (AID 1159588; cut-off not given, nearly all actives have IC50 up to about 0.91 µM); settings: recombinant PfCDPK4, Kinase-Glo ATP depletion luminescence
# Calcium-dependent protein kinase 4 (Plasmodium falciparum (isolate 3D7)), sequence (Q8IBS5 whole entry, looked up): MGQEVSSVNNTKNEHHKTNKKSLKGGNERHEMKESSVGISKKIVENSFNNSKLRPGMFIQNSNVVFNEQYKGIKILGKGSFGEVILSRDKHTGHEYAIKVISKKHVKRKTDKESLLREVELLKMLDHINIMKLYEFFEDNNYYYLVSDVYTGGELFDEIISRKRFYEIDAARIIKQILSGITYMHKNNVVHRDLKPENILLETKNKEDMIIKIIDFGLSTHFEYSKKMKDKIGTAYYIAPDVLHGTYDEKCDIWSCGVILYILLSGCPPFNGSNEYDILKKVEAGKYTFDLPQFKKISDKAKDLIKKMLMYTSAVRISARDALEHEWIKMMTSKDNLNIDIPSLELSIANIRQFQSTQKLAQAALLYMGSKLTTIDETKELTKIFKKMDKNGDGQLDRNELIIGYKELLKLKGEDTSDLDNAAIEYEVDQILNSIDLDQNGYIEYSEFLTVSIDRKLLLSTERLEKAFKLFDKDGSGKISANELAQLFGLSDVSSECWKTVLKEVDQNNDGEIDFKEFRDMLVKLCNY
# [8] = tested on: Aerobactin synthetase IucA (Klebsiella pneumoniae); test: inhibition of K. pneumoniae IucA enzyme – biochemical, Tocris library, absorbance (AID 1345561); settings: purified IucA enzyme assay, absorbance (OD) read-out; stronger effect = lower value;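 tested at 8 µM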;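 further: 100% = enzyme without compound and 0% = no enzyme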
# [9] = viability loss in pontine glioma line – cell-based, SU-DIPG-XVII, MIPE5.0, CellTiter-Glo, qHTS, dose response (AID 1347060; cut-off not given, nearly all actives have AC50 up to about 26 µM;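 further: cells exposed to compound for 48 hours before viability readout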); settings: CellTiter-Glo ATP luminescence
# [10] = viability loss in pontine glioma line – cell-based, SU-DIPG-XIII, MIPE4.0, CellTiter-Glo, qHTS, dose response (AID 1347061; cut-off not given, nearly all actives have AC50 up to about 37 µM;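 further: cells exposed to compound for 48 hours before readout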); settings: CellTiter-Glo ATP luminescence
# [11] = viability loss in pontine glioma line – cell-based, JHH-DIPG-1, MIPE4.0, CellTiter-Glo, qHTS, dose response (AID 1347062; cut-off not given, nearly all actives have AC50 up to about 27 µM;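 further: cells exposed to compound for two days before readout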); settings: JHH-DIPG-1 viability, CellTiter-Glo ATP luminescence
# [12] = viability loss in pontine glioma line – cell-based, SU-DIPG-IV, MIPE4.0, CellTiter-Glo, qHTS, dose response (AID 1347063; cut-off not given, nearly all actives have AC50 up to about 30 µM;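 further: compound exposure lasted 48 hours before the viability readout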); settings: CellTiter-Glo ATP luminescence
# [13] = viability loss in pontine glioma line – cell-based, SU-DIPG-XIII, MIPE5.0, CellTiter-Glo, qHTS, dose response (AID 1347064; cut-off not given, nearly all actives have AC50 up to about 23 µM;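 further: cells exposed to compound for 48 hours before the viability read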); settings: CellTiter-Glo ATP luminescence
# [14] = viability loss in pontine glioma line – cell-based, SU-DIPG-XXV, MIPE5.0, CellTiter-Glo, qHTS, dose response (AID 1347065; cut-off not given, nearly all actives have AC50 up to about 26 µM;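 further: cells exposed to compound for 48 hours before ATP readout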); settings: CellTiter-Glo ATP luminescence
# [15] = growth inhibition of DIPG cells – cell-based, MIPE4.0 library, CellTiter-Glo luminescence, qHTS (AID 1347066; cut-off not given, nearly all actives have AC50 up to about 30 µM;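 further: cells exposed to compound for 48 hours before readout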); settings: SU-DIPG-VI viability, CellTiter-Glo ATP luminescence
# [16] = JHH-DIPG-1 glioma cell viability, MIPE5.0 library, CellTiter-Glo luminescence, qHTS (AID 1347067; cut-off not given, nearly all actives have AC50 up to about 26 µM;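 further: cells exposed to compound for 48 hours before readout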); settings: JHH-DIPG-1 glioma viability, CellTiter-Glo ATP luminescence
# [17] = growth inhibition of DIPG cells – cell-based, MIPE5.0 library, qHTS (AID 1347068; cut-off not given, nearly all actives have IC50 up to about 30 µM); settings: SU-DIPG-XXV viability
# [18] = viability loss with induced miR-34 in A549 – imaging, A549 dox-inducible miR-34, nuclei and caspase counts, primary screen (AID 1347080;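 active means compounds whose cell count with miR-34 switched on is under 0.7 times the count with it off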); settings: A549 miR-34 inducible, Hoechst nuclei count, 48 h
# [19] = compounds altering HSF1 focus formation in cells – imaging, Selleck Cancer Library (AID 1347162; in the data active means plate-normalised HSF1 focus index below about 0.46); settings: human cells, HSF1 nuclear foci imaging, at 10 µM; SSMD: measured here: HSF1 foci SSMD mean; cell count: measured here: cell number; plate-normalised HSF1 focus index: stronger effect = lower value
# [20] = galactose survival enhancers in mitochondrial complex I cybrids – cell-based, galactose medium, ATP luminescence, primary screen (AID 1645843;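 active means z-score of at least 1.8 in each of two replicates, scored against plate mean and spread of sample wells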;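 further: positive z means more ATP and so rescue of galactose-driven cybrid death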); settings: complex I mutant cybrid cells, 72 h, stronger effect = higher value
structure (smiles),measurement,setting,value
CC(C)(CNCc1ccc(Cl)c(Cl)c1)c1nc(-c2ccc(Cl)c(O)c2)c(-c2ccncc2)[nH]1,growth inhibition,[1],97% (active)
same,inhibition,[2],43% (inactive)
same,inhibition,[3],-3% (inactive)
same,growth inhibition,[4],101% (active)
same,outcome,[5],inactive
same,outcome,[6],inactive
same,outcome,[7],inactive
Cc1[nH]c(/C=C2\C(=O)Nc3ccc(S(=O)(=O)Cc4c(Cl)cccc4Cl)cc32)c(C)c1C(=O)N1CCC[C@@H]1CN1CCCC1,growth inhibition,[1],92% (active)
same,inhibition,[2],33% (inactive)
same,inhibition,[3],-1% (inactive)
same,growth inhibition,[4],85% (active)
same,outcome,[5],inactive
same,outcome,[6],inactive
same,remaining activity,[8],123% (inactive)
same,AC50,[9],9.34 µM (active)
same,outcome,[10],inactive
same,AC50,[11],26.4 µM (active)
same,AC50,[12],23.5 µM (active)
same,AC50,[13],9.34 µM (active)
same,AC50,[14],8.33 µM (active)
same,AC50,[15],8.33 µM (active)
same,AC50,[16],5.9 µM (active)
same,outcome,[17],inactive
same,fold change,"[18]; stronger effect = lower value, cell number ratio, induced over uninduced",1.1 (inactive)
same,fold change,[18]; measured here: relative caspase fold change +Dox/-Dox,1.29
same,cell count,"[18]; measured here: total cells with miR-34 induction, stronger effect = lower value",5950
same,cell count,[18]; measured here: total cells without miR-34 induction,5410
same,SSMD,[19],0.661
same,cell count,[19],7510
same,plate-normalised HSF1 focus index,[19],1.05 (inactive)
same,z-score,[20],-0.7 (inactive)
CCn1c(-c2nonc2N)nc2c(-c3cccc(Cl)c3)ncc(OCCCNCCc3cnc[nH]3)c21,growth inhibition,[1],98% (active)
same,inhibition,[2],16% (inactive)
same,inhibition,[3],-3% (inactive)
same,growth inhibition,[4],101% (active)
same,outcome,[5],inactive
same,outcome,[6],inactive
CC(C)(CN)c1cc(-c2ccc(Cl)c(O)c2)c(-c2ccncc2)o1,growth inhibition,[1],97% (active)
same,inhibition,[2],44% (inactive)
same,inhibition,[3],7% (inactive)
same,growth inhibition,[4],92% (active)
same,outcome,[5],inactive
same,outcome,[6],inactive
Cc1ccc(Nc2nccc(N(C)c3ccc4c(c3)nc(NC(=O)Cc3ccc(Cl)c(Cl)c3)n4C)n2)cc1S(N)(=O)=O,growth inhibition,[1],60% (active)
same,inhibition,[2],71% (active)
same,inhibition,[3],0% (inactive)
same,growth inhibition,[4],94% (active)
same,outcome,[5],inactive
same,outcome,[6],inactive
same,outcome,[7],inactive
Cc1cccc(Nc2nc(N[C@@H]3CCCNC3)nc3cc[nH]c(=O)c23)c1,growth inhibition,[1],98% (active)
same,inhibition,[2],55% (active)
same,inhibition,[3],1% (inactive)
same,growth inhibition,[4],99% (active)
same,outcome,[5],inactive
same,outcome,[6],inactive
CN1CCN(CCCNCc2ccc(Nc3nccc(Nc4ccc(Oc5ccccc5)cc4)n3)cc2)CC1,growth inhibition,[1],9% (inactive)
same,inhibition,[2],17% (inactive)
same,inhibition,[3],0% (inactive)
same,growth inhibition,[4],100% (active)
same,outcome,[5],inactive
same,outcome,[6],inactive
same,outcome,[7],inactive
CNC(=O)c1ccccc1Nc1nc(Nc2ccc(C(=O)O)cc2)ncc1Cl,growth inhibition,[1],92% (active)
same,inhibition,[2],60% (active)
same,inhibition,[3],-2% (inactive)
same,growth inhibition,[4],92% (active)
same,outcome,[5],inactive
same,outcome,[6],inactive
same,outcome,[7],inactive
O=C(NC1CC1)c1ccc(Nc2nccc(-c3c(-c4cccc(NC(=O)c5c(F)cccc5F)c4)nn4ccccc34)n2)cc1,growth inhibition,[1],96% (active)
same,inhibition,[2],84% (active)
same,inhibition,[3],-1% (inactive)
same,growth inhibition,[4],94% (active)
same,outcome,[5],inactive
same,outcome,[6],inactive
same,outcome,[7],inactive
CS(=O)(=O)CCNCc1cccc(-c2ccc3c(Nc4cc(O)c(Cl)cc4F)ccnc3c2)c1,growth inhibition,[1],100% (active)
same,inhibition,[2],9% (inactive)
same,inhibition,[3],-7% (inactive)
same,growth inhibition,[4],101% (active)
same,outcome,[5],inactive
same,outcome,[6],inactive
same,outcome,[7],inactive
COc1cc2nccc(Nc3ccc(Oc4ccccc4)cc3)c2cc1OC,growth inhibition,[1],99% (active)
same,inhibition,[2],13% (inactive)
same,inhibition,[3],-1% (inactive)
same,growth inhibition,[4],102% (active)
same,outcome,[5],inactive
same,outcome,[6],inactive
same,outcome,[7],inactive
O=C(NCCCN1CCOCC1)c1cccc(Nc2nccc(Nc3ccc(Oc4ccccc4)cc3)n2)c1,growth inhibition,[1],22% (inactive)
same,inhibition,[2],34% (inactive)
same,inhibition,[3],-9% (inactive)
same,growth inhibition,[4],98% (active)
same,outcome,[5],inactive
same,outcome,[6],inactive
same,outcome,[7],inactive
Oc1cccc(Nc2ccnc3cc(-c4nccs4)ccc23)c1,inhibition,[2],-10% (inactive)
same,inhibition,[3],-7% (inactive)
same,growth inhibition,[4],98% (active)
same,outcome,[5],inactive
same,outcome,[6],inactive
same,outcome,[7],inactive
CS(=O)(=O)Nc1cccc(-c2cnc3[nH]cc(-c4ccc(CN)cc4)c3c2)c1,growth inhibition,[1],95% (active)
same,inhibition,[2],27% (inactive)
same,inhibition,[3],2% (inactive)
same,growth inhibition,[4],98% (active)
same,outcome,[5],inactive
same,outcome,[6],inactive
same,outcome,[7],inactive
CCn1c(-c2nonc2N)nc2c(-c3cccc(NC(=O)Nc4ccccc4OC)c3)ncc(OCCCN)c21,growth inhibition,[1],58% (active)
same,inhibition,[2],84% (active)
same,inhibition,[3],-2% (inactive)
same,growth inhibition,[4],92% (active)
same,outcome,[5],inactive
same,outcome,[6],inactive
CCn1c(-c2nonc2N)nc2c(-c3cccc(NC(=O)Nc4cccc(Cl)c4)c3)ncc(OCCCN)c21,growth inhibition,[1],78% (active)
same,inhibition,[2],9% (inactive)
same,inhibition,[3],-1% (inactive)
same,growth inhibition,[4],91% (active)
same,outcome,[5],inactive
same,outcome,[6],inactive
Oc1cccc(-c2cnc3ccc(NCc4ccc(F)cc4)nn23)c1,growth inhibition,[1],66% (active)
same,inhibition,[2],-5% (inactive)
same,inhibition,[3],2% (inactive)
same,growth inhibition,[4],91% (active)
same,outcome,[5],inactive
same,outcome,[6],inactive
same,outcome,[7],inactive
CCn1c(-c2nc(-c3ccnc(N4CCN(C)CC4)c3)cnc2N)nc2cc(S(C)(=O)=O)ccc21,growth inhibition,[1],76% (active)
same,inhibition,[2],44% (inactive)
same,inhibition,[3],-1% (inactive)
same,growth inhibition,[4],101% (active)
same,outcome,[5],inactive
same,outcome,[6],inactive
same,outcome,[7],inactive
CC(C)(CN)c1nc(-c2ccc(Cl)c(O)c2)c(-c2ccnc(N)n2)[nH]1,growth inhibition,[1],95% (active)
same,inhibition,[2],34% (inactive)
same,inhibition,[3],-5% (inactive)
same,growth inhibition,[4],95% (active)
same,outcome,[5],inactive
same,outcome,[6],inactive
same,outcome,[7],inactive
